{
  "source": "the supplement of paper PMC8975748",
  "note": "Structures can show the parent of a compound that is named as a salt.",
  "data": [
    {"test_system": "Saccharomyces cerevisiae BY4741 SeMeCo community", "experiment": "z-score of subpopulation abundance vs DMSO median, subpopulation auxotrophic for LM; higher = larger share of this subpopulation than in DMSO controls", "settings": "10 µM; 24 h; SM minimal medium; subpopulation (auxotrophy): LM", "method": "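Fluorescent four-plasmid SeMeCo (self-establishing metabolically cooperating S. cerevisiae BY4741 community; plasmids pH-mRuby2, pL-mWasabi, pU-eCFP, pM-TagRFP657) was grown 24 h in minimal SM medium with each Selleck FDA-approved drug at 10 µM in 384-well plates. Cells were fixed and imaged by high-content confocal microscopy. For each auxotrophic subpopulation (and the prototroph), a z-score gives the deviation from the DMSO vehicle-control population median.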", "values": [
      {"smiles": "CCC1(C)CC(=O)NC1=O", "note": "(stereo not given) [Ethosuximide]", "z-score of subpopulation abundance": -0.21},
      {"smiles": "CCN(CC)CCOC(=O)c1ccc(N)cc1Cl", "note": "[Chloroprocaine HCl]", "z-score of subpopulation abundance": 0.62},
      {"smiles": "CC[C@H]1OC(=O)C[C@@H](O)[C@H](C)[C@@H](O[C@@H]2O[C@H](C)[C@@H](O[C@H]3C[C@@](C)(O)[C@@H](O)[C@H](C)O3)[C@H](N(C)C)[C@H]2O)[C@@H](CC=O)C[C@@H](C)C(=O)/C=C/C(C)=C/[C@@H]1CO[C@@H]1O[C@H](C)[C@@H](O)[C@@H](OC)[C@H]1OC", "note": "[Tylosin]", "z-score of subpopulation abundance": 1.45},
      {"smiles": "NC(=O)c1ncn([C@@H]2O[C@H](CO)[C@@H](O)[C@H]2O)n1", "note": "[Ribavirin]", "z-score of subpopulation abundance": -0.41},
      {"smiles": "CO[C@H]1C[C@@H]2CC[C@@H](C)[C@@](O)(O2)C(=O)C(=O)N2CCCC[C@H]2C(=O)O[C@H]([C@H](C)C[C@@H]2CC[C@@H](OCCO)[C@H](OC)C2)CC(=O)[C@H](C)/C=C(\\C)[C@@H](O)[C@@H](OC)C(=O)[C@H](C)C[C@H](C)/C=C/C=C/C=C/1C", "note": "[Everolimus (RAD001)]", "z-score of subpopulation abundance": 4.3},
      {"smiles": "C[C@@H](O)[C@H]1C(=O)N2C(C(=O)O)=C(S[C@@H]3CN[C@H](C(=O)N(C)C)C3)[C@H](C)[C@H]12", "note": "[Meropenem]", "z-score of subpopulation abundance": -0.29},
      {"smiles": "CN1CCN(c2c(F)cc3c(=O)c(C(=O)O)cn4c3c2OCN4C)CC1", "note": "[Marbofloxacin]", "z-score of subpopulation abundance": -0.36},
      {"smiles": "Cc1c(C)c2c(c(C)c1O)CCC(C)(CCCC(C)CCCC(C)CCCC(C)C)O2", "note": "(stereo not given) [Vitamin E]", "z-score of subpopulation abundance": -0.64},
      {"smiles": "Cc1cc(=O)n(-c2ccccc2)n1C", "note": "[Antipyrine]", "z-score of subpopulation abundance": -0.72},
      {"smiles": "COc1cccc2c1C(=O)c1c(O)c3c(c(O)c1C2=O)C[C@@](O)(C(=O)CO)C[C@@H]3O[C@H]1C[C@H](N)[C@@H](O)[C@H](C)O1", "note": "[Epirubicin HCl]", "z-score of subpopulation abundance": -0.38},
      {"smiles": "OCCN1CCN(CCCN2c3ccccc3Sc3ccc(Cl)cc32)CC1", "note": "[Perphenazine]", "z-score of subpopulation abundance": -0.01},
      {"smiles": "C#CCN[C@@H]1CCc2ccccc21", "note": "[Rasagiline Mesylate]", "z-score of subpopulation abundance": 0.42},
      {"smiles": "CC(C)(C)C(=O)C(Oc1ccc(Cl)cc1)n1ccnc1", "note": "(stereo not given) [Climbazole]", "z-score of subpopulation abundance": 0.49},
      {"smiles": "CN1CC(=O)N2[C@H](c3ccc4c(c3)OCO4)c3[nH]c4ccccc4c3C[C@@H]2C1=O", "note": "[Tadalafil]", "z-score of subpopulation abundance": 3.43},
      {"smiles": "CCC(C)n1ncn(-c2ccc(N3CCN(c4ccc(OCC5COC(Cn6cncn6)(c6ccc(Cl)cc6Cl)O5)cc4)CC3)cc2)c1=O", "note": "(stereo not given) [Itraconazole]", "z-score of subpopulation abundance": 1.85},
      {"smiles": "CCc1c(C)[nH]c2c1C(=O)C(CN1CCOCC1)CC2", "note": "(stereo not given) [Molindone hydrochloride]", "z-score of subpopulation abundance": -0.16},
      {"smiles": "Cc1nccn1CC1CCc2c(c3ccccc3n2C)C1=O", "note": "(stereo not given) [Ondansetron HCl]", "z-score of subpopulation abundance": -0.49},
      {"smiles": "O=C(Nc1ccc(Oc2ccc(Cl)cc2)c(Cl)c1)c1cc(I)cc(I)c1O", "note": "[Rafoxanide]", "z-score of subpopulation abundance": 0.2},
      {"smiles": "NNc1nncc2ccccc12", "note": "[Hydralazine HCl]", "z-score of subpopulation abundance": -0.56},
      {"smiles": "CNC1CCCN(c2c(F)cc3c(=O)c(C(=O)O)cn(C4CC4)c3c2OC)C1", "note": "(stereo not given) [Balofloxacin]", "z-score of subpopulation abundance": -0.13},
      {"smiles": "Nc1nnc(-c2cccc(Cl)c2Cl)c(N)n1", "note": "[Lamotrigine]", "z-score of subpopulation abundance": 1.83},
      {"smiles": "NCC[C@H](O)C(=O)N[C@@H]1C[C@H](N)[C@@H](O[C@H]2O[C@H](CN)[C@@H](O)[C@H](O)[C@H]2O)[C@H](O)[C@H]1O[C@H]1O[C@H](CO)[C@@H](O)[C@H](N)[C@H]1O", "note": "[Amikacin hydrate]", "z-score of subpopulation abundance": 0.15},
      {"smiles": "CC1(C)S[C@@H]2[C@H](NC(=O)Cc3ccccc3)C(=O)N2[C@H]1C(=O)O", "note": "[Penicillin G Sodium]", "z-score of subpopulation abundance": -0.29},
      {"smiles": "Cc1cc(/C=C/c2ccc3cc(N(C)C)ccc3[n+]2C)c(C)n1-c1ccccc1", "note": "[pyrvinium]", "z-score of subpopulation abundance": -0.19},
      {"smiles": "OCCN(CCO)c1nc(N2CCCCC2)c2nc(N(CCO)CCO)nc(N3CCCCC3)c2n1", "note": "[Dipyridamole]", "z-score of subpopulation abundance": 10.9},
      {"smiles": "CC(=O)[C@@]1(O)CC[C@H]2[C@@H]3C[C@H](C)C4=CC(=O)CC[C@]4(C)[C@H]3CC[C@@]21C", "note": "[Medroxyprogesterone]", "z-score of subpopulation abundance": 0.45},
      {"smiles": "Cc1cc(C)nc(NS(=O)(=O)c2ccc(N)cc2)n1", "note": "[Sulfamethazine Sodium Salt]", "z-score of subpopulation abundance": -0.63},
      {"smiles": "COC(=O)C1=C(C)NC(C)=C(C(=O)OCCN2CCN(C(c3ccccc3)c3ccccc3)CC2)C1c1cccc([N+](=O)[O-])c1", "note": "(stereo not given) [Manidipine]", "z-score of subpopulation abundance": 2.53},
      {"smiles": "O=C(O)c1ccccc1O", "note": "[Salicylic acid]", "z-score of subpopulation abundance": -0.74},
      {"smiles": "CN(C)CCc1c[nH]c2ccc(C[C@H]3COC(=O)N3)cc12", "note": "[Zolmitriptan]", "z-score of subpopulation abundance": -0.12},
      {"smiles": "COC(=O)C1=C(C)NC(C)=C(C(=O)OC(C)(C)CN(C)CCC(c2ccccc2)c2ccccc2)C1c1cccc([N+](=O)[O-])c1", "note": "(stereo not given) [Lercanidipine hydrochloride]", "z-score of subpopulation abundance": 1.89},
      {"smiles": "CCOC(=O)c1ccc(N)cc1", "note": "[Benzocaine]", "z-score of subpopulation abundance": 0.32},
      {"smiles": "CO/N=C(\\C(=O)N[C@@H]1C(=O)N2C(C(=O)[O-])=C(C[n+]3cccc4c3CCC4)CS[C@H]12)c1csc(N)n1", "note": "[Cefpirome sulfate]", "z-score of subpopulation abundance": 0.27},
      {"smiles": "CC1=Nc2ccc(Cl)cc2S(=O)(=O)N1", "note": "[Diazoxide]", "z-score of subpopulation abundance": -1.03},
      {"smiles": "CC[C@@]1(O)C(=O)OCc2c1cc1n(c2=O)Cc2cc3cc(O)ccc3nc2-1", "note": "[Hydroxy Camptothecine]", "z-score of subpopulation abundance": 3.19},
      {"smiles": "CC(C)[C@H]1CC[C@H](C(=O)N[C@H](Cc2ccccc2)C(=O)O)CC1", "note": "[Nateglinide]", "z-score of subpopulation abundance": 0.32},
      {"smiles": "Cc1ccccc1OCC(O)CO", "note": "(stereo not given) [Mephenesin]", "z-score of subpopulation abundance": 0.02},
      {"smiles": "CN[C@H]1CC[C@@H](c2ccc(Cl)c(Cl)c2)c2ccccc21", "note": "[Sertraline HCl]", "z-score of subpopulation abundance": -0.97},
      {"smiles": "O=C(O)CCC(=O)OC[C@@H](NC(=O)C(Cl)Cl)[C@H](O)c1ccc([N+](=O)[O-])cc1", "note": "[Chloramphenicol sodium succinate]", "z-score of subpopulation abundance": 1.25},
      {"smiles": "C[C@]12CC[C@@H]3c4ccc(O)cc4CC[C@H]3[C@@H]1CC[C@@H]2OC(=O)CCC1CCCC1", "note": "[Estradiol Cypionate]", "z-score of subpopulation abundance": -0.12}
    ]}
  ]
}
